What all share (assay): DAPPL (digital affinity profiling via proximity ligation, sequencing); 10 mM Tris-HCl pH 7.5, 50 mM NaCl, 1 mM DTT, 4% glycerol, room temperature, 30 min; GST-TFs on glutathione beads, 16-mer random dsDNA library, 0.1% formaldehyde crosslink after washing; high values mean tight binding
The target in one test is T1, FEV (Homo sapiens, UniProt Q99581 1-238).
T1 sequence: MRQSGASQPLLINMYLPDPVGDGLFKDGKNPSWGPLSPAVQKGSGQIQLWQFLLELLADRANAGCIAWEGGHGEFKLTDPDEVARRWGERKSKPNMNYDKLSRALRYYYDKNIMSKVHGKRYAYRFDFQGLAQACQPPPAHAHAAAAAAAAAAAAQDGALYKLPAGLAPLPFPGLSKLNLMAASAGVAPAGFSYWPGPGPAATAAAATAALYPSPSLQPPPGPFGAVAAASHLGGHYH
As to conditions: protein: recombinant; tags: N-terminal GST; dsDNA, one strand shown. The method, boiled down:
(§1)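 Human transcription factors carrying a GST fusion were produced in yeast, bound to glutathione beads, tagged with DNA barcodes and pooled together with a tag-only sample. Each pool was held with 200 nmole of a random double-stranded 16-mer DNA library in Tris/NaCl/DTT/glycerol buffer for 30 min at room temperature, then washed, crosslinked in 0.1% formaldehyde, proximity-ligated with BsaI/T4 ligase (1 h, 37 °C), PCR-amplified and sequenced on an Illumina NextSeq500. Binding signal is the read frequency of each hexamer for a given factor divided by its frequency in the tag-only sample.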

For a further test, the target named is ETV5 (Homo sapiens, UniProt P41161 1-510). Conditions: protein: recombinant; tags: N-terminal GST; dsDNA, one strand shown. The method, boiled down:
as §1

In another test the target is HSF1 (Homo sapiens, UniProt Q00613 1-529). Conditions: protein: recombinant; tags: N-terminal GST; chain copies: 3; dsDNA, one strand shown. The method, boiled down:
as §1

For a further test, the target named is T2, SPIC (Homo sapiens, UniProt Q8N5J4 1-248).
T2 sequence: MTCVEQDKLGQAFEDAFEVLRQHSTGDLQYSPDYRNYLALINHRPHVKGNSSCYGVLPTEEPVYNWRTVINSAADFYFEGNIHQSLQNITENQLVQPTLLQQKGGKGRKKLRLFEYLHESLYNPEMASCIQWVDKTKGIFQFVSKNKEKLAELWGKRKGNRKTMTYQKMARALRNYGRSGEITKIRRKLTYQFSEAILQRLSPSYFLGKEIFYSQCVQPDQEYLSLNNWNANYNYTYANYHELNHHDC
Conditions: protein: recombinant; tags: N-terminal GST; dsDNA, one strand shown. An outline of the steps: as §1

Another test concerns the target ELF4 (Homo sapiens, UniProt Q99607 1-663). Conditions: protein: recombinant; tags: N-terminal GST; dsDNA, one strand shown. An outline of the steps:
as §1

For another test, the target named is T3, ELK4 (Homo sapiens, UniProt P28324-2 1-405).
T3 sequence: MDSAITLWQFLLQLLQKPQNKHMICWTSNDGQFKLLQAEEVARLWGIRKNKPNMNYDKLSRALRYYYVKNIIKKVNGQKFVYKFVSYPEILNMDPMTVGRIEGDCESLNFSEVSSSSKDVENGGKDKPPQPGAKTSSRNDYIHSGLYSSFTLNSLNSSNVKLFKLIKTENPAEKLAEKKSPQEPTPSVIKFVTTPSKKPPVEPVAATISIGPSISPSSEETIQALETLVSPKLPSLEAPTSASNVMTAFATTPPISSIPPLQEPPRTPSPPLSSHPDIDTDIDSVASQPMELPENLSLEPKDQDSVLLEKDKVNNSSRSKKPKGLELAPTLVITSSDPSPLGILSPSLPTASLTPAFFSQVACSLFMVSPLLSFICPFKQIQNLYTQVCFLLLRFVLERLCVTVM
As to conditions: protein: recombinant; tags: N-terminal GST; dsDNA, one strand shown. The method, boiled down: as §1

The next test deals with T4, ETV2 (Homo sapiens, UniProt O00321 1-342).
T4 sequence: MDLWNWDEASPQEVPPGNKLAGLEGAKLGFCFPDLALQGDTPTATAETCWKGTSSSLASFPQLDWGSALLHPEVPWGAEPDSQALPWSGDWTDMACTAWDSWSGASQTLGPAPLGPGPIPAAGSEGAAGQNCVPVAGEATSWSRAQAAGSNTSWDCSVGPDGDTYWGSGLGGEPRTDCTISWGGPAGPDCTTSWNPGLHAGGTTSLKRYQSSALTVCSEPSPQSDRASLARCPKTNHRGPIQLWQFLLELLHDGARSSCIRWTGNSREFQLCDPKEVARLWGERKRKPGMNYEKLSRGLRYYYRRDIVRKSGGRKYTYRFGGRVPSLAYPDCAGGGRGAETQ
Conditions: protein: recombinant; tags: N-terminal GST; dsDNA, one strand shown. An outline of the steps:
as §1

A further test addresses T5, ELF3 (Homo sapiens, UniProt P78545 1-371).
T5 sequence: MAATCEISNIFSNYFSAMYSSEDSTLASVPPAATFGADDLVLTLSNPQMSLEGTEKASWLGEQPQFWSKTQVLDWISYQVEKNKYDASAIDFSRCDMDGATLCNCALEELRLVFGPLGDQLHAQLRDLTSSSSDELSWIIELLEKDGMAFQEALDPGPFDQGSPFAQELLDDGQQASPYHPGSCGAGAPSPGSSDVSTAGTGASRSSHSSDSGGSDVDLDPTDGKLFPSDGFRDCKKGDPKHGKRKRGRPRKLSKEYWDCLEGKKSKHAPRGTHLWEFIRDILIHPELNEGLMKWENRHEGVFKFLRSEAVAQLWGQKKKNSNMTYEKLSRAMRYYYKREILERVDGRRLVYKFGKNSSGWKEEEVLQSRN
Conditions: protein: recombinant; tags: N-terminal GST; dsDNA, one strand shown. The method, boiled down:
as §1

In another test the target is CRX (Homo sapiens, UniProt O43186 1-299). As to conditions: protein: recombinant; tags: N-terminal GST; dsDNA, one strand shown. The method, boiled down: as §1
Sequence of CRX (O43186 whole entry): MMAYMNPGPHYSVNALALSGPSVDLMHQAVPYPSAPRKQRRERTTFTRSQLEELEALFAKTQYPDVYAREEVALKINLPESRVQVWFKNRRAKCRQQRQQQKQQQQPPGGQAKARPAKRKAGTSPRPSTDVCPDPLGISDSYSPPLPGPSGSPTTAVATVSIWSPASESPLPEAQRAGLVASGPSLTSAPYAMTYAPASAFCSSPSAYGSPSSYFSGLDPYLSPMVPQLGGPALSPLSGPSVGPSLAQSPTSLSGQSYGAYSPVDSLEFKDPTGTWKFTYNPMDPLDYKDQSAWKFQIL
Another test concerns the target ETV1 (Homo sapiens, UniProt P50549 1-477). As to conditions: protein: recombinant; tags: N-terminal GST; dsDNA, one strand shown. An outline of the steps: as §1
For a further test, the target named is T6, ERF (Homo sapiens, UniProt P50548 1-548).
T6 sequence: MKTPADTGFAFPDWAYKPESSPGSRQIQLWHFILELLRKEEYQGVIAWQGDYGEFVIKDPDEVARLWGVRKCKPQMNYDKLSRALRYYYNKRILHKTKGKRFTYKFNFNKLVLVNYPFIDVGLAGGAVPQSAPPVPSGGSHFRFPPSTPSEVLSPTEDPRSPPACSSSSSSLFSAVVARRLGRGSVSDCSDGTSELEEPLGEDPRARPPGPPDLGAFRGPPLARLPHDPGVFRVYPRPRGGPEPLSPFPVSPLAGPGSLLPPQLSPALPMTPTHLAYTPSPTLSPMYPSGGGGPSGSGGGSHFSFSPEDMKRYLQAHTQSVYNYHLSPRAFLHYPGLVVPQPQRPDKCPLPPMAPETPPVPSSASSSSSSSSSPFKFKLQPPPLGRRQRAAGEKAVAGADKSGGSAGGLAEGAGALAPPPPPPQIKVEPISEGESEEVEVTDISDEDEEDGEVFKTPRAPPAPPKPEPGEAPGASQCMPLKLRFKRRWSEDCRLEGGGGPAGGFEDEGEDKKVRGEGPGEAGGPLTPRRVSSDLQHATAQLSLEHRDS
Conditions: protein: recombinant; tags: N-terminal GST; dsDNA, one strand shown. An outline of the steps: as §1

The target of a further test is T7, ETV3L (Homo sapiens, UniProt Q6ZN32 1-361).
T7 sequence: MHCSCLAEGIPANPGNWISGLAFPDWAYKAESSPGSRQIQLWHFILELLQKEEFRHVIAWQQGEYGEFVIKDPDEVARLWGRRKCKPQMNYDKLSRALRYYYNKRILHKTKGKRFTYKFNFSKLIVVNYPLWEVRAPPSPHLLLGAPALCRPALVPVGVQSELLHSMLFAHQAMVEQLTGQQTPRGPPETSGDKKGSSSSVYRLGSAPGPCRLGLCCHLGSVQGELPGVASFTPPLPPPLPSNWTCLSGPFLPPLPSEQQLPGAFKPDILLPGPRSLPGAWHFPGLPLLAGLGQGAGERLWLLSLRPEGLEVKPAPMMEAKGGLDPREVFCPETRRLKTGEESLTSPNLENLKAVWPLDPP
Conditions: protein: recombinant; tags: N-terminal GST; dsDNA, one strand shown. An outline of the steps: as §1

For another test, the target named is T8, ETS2 (Homo sapiens, UniProt P15036 1-469).
T8 sequence: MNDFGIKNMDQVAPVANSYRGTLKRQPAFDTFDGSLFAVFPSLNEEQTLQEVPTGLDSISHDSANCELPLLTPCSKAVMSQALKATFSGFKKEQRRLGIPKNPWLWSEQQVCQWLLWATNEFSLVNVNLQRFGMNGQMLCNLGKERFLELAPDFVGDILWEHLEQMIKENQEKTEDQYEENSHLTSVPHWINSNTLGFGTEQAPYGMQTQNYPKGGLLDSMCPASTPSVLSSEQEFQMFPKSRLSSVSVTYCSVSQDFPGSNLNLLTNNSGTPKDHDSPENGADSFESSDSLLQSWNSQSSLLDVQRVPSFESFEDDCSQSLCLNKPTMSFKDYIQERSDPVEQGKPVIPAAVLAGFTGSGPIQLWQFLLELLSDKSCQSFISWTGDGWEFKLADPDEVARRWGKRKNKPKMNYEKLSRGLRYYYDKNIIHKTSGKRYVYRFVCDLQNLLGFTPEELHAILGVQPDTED
As to conditions: protein: recombinant; tags: N-terminal GST; dsDNA, one strand shown. The method, boiled down:
as §1

The target of a further test is T9, SPDEF (Homo sapiens, UniProt O95238 1-335).
T9 sequence: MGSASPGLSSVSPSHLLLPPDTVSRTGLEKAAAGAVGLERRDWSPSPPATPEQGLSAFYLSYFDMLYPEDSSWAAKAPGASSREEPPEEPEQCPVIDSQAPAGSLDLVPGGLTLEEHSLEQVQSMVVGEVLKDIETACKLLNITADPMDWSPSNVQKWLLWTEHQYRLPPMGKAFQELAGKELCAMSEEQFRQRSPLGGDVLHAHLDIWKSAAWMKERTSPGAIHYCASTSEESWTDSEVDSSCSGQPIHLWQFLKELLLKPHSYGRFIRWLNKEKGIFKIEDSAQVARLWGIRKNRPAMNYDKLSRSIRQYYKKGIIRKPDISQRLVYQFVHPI
Conditions: protein: recombinant; tags: N-terminal GST; dsDNA, one strand shown. The method, boiled down:
as §1

The next test concerns the target T10, ETV7 (Homo sapiens, UniProt Q9Y603 1-341).
T10 sequence: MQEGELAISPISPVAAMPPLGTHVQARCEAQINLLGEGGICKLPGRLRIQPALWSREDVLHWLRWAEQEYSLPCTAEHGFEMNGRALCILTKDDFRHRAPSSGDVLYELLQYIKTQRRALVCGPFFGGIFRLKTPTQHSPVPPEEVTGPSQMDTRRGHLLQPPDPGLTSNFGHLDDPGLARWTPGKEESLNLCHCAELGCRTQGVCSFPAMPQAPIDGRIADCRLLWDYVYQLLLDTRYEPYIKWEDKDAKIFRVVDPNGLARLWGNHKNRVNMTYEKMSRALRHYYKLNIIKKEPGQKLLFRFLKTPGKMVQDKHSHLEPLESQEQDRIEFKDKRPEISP
As to conditions: protein: recombinant; tags: N-terminal GST; dsDNA, one strand shown. The method, boiled down: as §1

For a further test, the target named is T11, ELF5 (Homo sapiens, UniProt Q9UKW6-2 1-255).
T11 sequence: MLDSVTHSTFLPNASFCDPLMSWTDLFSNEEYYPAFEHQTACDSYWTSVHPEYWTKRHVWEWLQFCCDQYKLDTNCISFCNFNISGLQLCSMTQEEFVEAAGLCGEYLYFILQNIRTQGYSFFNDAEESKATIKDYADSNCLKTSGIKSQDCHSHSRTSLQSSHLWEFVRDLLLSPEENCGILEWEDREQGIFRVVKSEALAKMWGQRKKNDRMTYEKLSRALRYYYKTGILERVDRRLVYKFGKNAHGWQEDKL
As to conditions: protein: recombinant; tags: N-terminal GST; dsDNA, one strand shown. The method, boiled down: as §1

The next test addresses T12, ETV3 (Homo sapiens, UniProt P41162-2 1-143).
T12 sequence: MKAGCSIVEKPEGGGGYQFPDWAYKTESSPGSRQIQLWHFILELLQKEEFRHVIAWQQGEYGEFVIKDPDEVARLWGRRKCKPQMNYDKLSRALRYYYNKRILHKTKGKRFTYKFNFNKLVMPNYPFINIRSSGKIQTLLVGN
Conditions: protein: recombinant; tags: N-terminal GST; dsDNA, one strand shown. The method, boiled down:
as §1

For another test, the target named is ETV6 (Homo sapiens, UniProt P41212 1-452). Conditions: protein: recombinant; tags: N-terminal GST; dsDNA, one strand shown. The method, boiled down: as §1
Sequence of ETV6 (P41212 whole entry): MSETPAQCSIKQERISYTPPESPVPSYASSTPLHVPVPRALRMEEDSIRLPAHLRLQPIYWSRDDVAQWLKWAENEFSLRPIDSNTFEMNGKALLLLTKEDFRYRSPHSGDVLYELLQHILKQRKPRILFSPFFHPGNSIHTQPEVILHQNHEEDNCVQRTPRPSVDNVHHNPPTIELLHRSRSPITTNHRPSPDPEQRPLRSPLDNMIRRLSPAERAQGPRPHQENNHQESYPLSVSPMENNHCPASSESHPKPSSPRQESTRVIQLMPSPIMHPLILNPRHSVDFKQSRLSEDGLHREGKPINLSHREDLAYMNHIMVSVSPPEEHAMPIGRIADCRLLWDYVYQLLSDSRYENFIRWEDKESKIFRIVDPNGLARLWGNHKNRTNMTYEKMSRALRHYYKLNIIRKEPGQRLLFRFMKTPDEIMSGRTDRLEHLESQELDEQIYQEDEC

Sequence of ETV1 (P50549 whole entry): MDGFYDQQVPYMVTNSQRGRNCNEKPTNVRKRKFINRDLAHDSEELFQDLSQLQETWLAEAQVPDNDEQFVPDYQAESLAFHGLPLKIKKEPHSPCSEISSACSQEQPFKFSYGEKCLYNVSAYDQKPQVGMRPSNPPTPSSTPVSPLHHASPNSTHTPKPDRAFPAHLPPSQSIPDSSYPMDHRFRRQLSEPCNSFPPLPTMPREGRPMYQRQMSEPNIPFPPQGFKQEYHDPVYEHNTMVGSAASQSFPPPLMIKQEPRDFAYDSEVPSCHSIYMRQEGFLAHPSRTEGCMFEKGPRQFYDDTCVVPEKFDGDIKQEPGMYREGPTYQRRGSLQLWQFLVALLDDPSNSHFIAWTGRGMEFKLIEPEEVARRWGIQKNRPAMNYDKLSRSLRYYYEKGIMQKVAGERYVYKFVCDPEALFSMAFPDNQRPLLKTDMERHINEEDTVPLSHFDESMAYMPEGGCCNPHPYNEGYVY
Sequence of ETV5 (P41161 whole entry): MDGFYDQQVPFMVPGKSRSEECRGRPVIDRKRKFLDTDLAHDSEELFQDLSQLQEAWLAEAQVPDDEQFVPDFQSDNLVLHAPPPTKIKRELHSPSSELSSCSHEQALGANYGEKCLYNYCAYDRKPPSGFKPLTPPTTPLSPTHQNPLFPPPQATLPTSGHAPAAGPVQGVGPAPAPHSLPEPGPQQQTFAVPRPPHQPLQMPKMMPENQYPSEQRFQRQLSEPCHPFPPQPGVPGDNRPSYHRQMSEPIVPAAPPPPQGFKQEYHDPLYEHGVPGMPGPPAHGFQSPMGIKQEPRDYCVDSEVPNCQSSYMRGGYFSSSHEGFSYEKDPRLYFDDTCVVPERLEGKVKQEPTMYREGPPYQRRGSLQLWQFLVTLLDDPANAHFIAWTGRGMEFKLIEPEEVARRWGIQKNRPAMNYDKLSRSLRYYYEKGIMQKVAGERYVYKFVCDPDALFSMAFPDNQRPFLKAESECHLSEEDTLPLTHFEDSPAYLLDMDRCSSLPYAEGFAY
Sequence of HSF1 (Q00613 whole entry): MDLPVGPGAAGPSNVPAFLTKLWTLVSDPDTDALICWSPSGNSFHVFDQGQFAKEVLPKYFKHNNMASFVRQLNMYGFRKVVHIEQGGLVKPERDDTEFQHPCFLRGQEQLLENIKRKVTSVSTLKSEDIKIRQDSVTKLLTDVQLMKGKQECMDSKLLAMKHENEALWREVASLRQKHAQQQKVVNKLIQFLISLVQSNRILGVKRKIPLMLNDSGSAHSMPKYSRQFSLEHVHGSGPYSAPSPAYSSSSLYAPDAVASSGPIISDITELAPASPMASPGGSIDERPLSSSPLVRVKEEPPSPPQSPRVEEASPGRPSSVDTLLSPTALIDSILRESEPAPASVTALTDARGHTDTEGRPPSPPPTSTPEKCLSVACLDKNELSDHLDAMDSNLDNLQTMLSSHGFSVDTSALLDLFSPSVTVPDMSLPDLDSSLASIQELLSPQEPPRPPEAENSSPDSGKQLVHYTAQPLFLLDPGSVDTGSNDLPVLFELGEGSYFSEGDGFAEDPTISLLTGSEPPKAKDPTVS
Sequence of ELF4 (Q99607 whole entry): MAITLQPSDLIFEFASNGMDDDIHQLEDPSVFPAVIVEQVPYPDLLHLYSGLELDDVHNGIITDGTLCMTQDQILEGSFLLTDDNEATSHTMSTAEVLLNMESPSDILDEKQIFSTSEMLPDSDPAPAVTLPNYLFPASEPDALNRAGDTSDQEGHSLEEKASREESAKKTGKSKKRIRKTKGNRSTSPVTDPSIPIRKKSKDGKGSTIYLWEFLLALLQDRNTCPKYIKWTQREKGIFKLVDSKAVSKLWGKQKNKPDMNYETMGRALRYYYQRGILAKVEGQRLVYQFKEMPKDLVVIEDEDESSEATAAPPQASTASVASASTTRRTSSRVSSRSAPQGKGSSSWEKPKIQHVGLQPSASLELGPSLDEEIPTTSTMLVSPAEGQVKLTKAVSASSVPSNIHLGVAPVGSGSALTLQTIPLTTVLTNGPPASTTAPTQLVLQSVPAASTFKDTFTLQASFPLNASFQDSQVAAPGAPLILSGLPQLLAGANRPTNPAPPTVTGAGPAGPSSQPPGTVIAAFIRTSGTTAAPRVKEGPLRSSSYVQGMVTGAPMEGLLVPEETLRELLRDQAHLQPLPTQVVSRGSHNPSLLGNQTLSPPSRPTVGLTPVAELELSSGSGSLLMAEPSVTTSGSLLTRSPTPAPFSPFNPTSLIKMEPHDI

Regarding TAGCCC, the binding signal is 1.21 fold enrichment (6-mer frequency, TF over GST control) with FEV; 1.18 fold enrichment (6-mer frequency, TF over GST control) with ETV5; 1.19 fold enrichment (6-mer frequency, TF over GST control) with HSF1; 1.23 fold enrichment (6-mer frequency, TF over GST control) with SPIC; 1.28 fold enrichment (6-mer frequency, TF over GST control) with ELF4; 1.15 fold enrichment (6-mer frequency, TF over GST control) with ELK4. Further, the binding signal in the test with ETV2 is 1.15 fold enrichment (6-mer frequency, TF over GST control); in the test with ELF3, 1.08 fold enrichment (6-mer frequency, TF over GST control); in the test with CRX, 1.36 fold enrichment (6-mer frequency, TF over GST control); with ETV1, 1.12 fold enrichment (6-mer frequency, TF over GST control); with ERF it was 1.18 fold enrichment (6-mer frequency, TF over GST control); with ETV3L it was 1.11 fold enrichment (6-mer frequency, TF over GST control). The binding signal with ETS2 was 1.14 fold enrichment (6-mer frequency, TF over GST control); with SPDEF, 1.3 fold enrichment (6-mer frequency, TF over GST control); in the test with ETV7 it was 1.05 fold enrichment (6-mer frequency, TF over GST control); with ELF5, 1.07 fold enrichment (6-mer frequency, TF over GST control); in the test with ETV3, 1.24 fold enrichment (6-mer frequency, TF over GST control); with ETV6, 1.04 fold enrichment (6-mer frequency, TF over GST control).

The record behind these values is publication PMC7862700, “An all-to-all approach to the identification of sequence-specific readers for epigenetic DNA modifications on cytosine”.
